This is part of a sample that, as a whole, favours compounds with a hit. Of some 83,000 tested, about 20% had one in any assay.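 The endpoint reported here, percent growth, reads 100 for growth as untreated, 0 for no net growth and -100 for all cells dead.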 A number with no mark means an inactive call. Active and inactive are the calls of the source. Rule for the calls: active = growth percent below 10; inactive = the rest.
system: A498 renal; assay: NCI-60 one-dose screen, 48 h (100 = growth as untreated, 0 = no growth, -100 = all killed); conditions: 10 µM

Row | Structure (SMILES) | growth
1 | Clc1ccc(/C=C2\CCCC3C2=Nc2ccccc2NC3c2ccc(Cl)cc2)cc1 (centres undefined) | 67.2%
2 | CC[C@@H](C(=O)[C@H](C)[C@H](O)[C@@H](C)[C@H]1O[C@H]([C@@H](CC)C(=O)N(CC)CC)CC[C@H]1C)C1O[C@]2(C=C[C@@H](O)[C@]3(CC[C@@](C)([C@H]4CC[C@](O)(CC)[C@H](C)O4)O3)O2)[C@H](C)C[C@@H]1C (some centres undefined) | 13.8%
3 | c1ccc(/C(=N\Nc2ccc3ccccc3n2)c2ccccn2)cc1 | -47.3% (active)
4 | O=C(NCCCNS(=O)(=O)c1ccc(Cl)cc1)Nc1ccc(-n2cc(-c3ccncc3)c(-c3ccc(Cl)c(O)c3)n2)cc1 | 50.1%
5 | CN(C)CCOc1ccc(-c2nc3sccn3c2-c2ccnc(S(C)(=O)=O)n2)cc1 | 96.3%
6 | CC[C@H]1OC(=O)[C@H](C)[C@@H](O[C@H]2C[C@@](C)(OC)[C@@H](O)[C@H](C)O2)[C@H](C)[C@@H](O[C@@H]2O[C@H](C)C[C@H](N(C)C)[C@H]2O)[C@](C)(OC)C/C(C)=C2/O[C@@]1(C)C=C2C | 83.9%
7 | COc1cc(/C=C2\CCCC3=C2NC(N)=NC3c2cc(OC)c(OC)c(OC)c2)cc(OC)c1OC (centres undefined) | 0.45% (active)
8 | O=[N+]([O-])c1cccc(/C=N/NC(=S)NC23CC4CC(CC(C4)C2)C3)c1 | 97.1%
9 | CNC(=O)c1cc(Oc2ccc3c(c2)sc2nc(-c4ccc(N)cc4)cn23)ccn1 | 26.7%
10 | COc1ccc2c(c1)OC(N)=C(C#N)C2c1cc(OC)c(OC)c(OC)c1 (centres undefined) | -14.1% (active)
11 | S=C(NCc1ccccc1)NCc1ccccc1 | 80%
12 | CC(=O)OC1C=CC(OC(C)=O)O1 (centres undefined) | 81.3%
13 | Cc1ccc(Cl)cc1NC(=O)CCl | 105%
14 | CCC(C)[C@H](NC(C)=O)C(=O)N[C@@H](CCCNC(=N)N)C(=O)N[C@@H](CCCCN)C(=O)N[C@@H](CC1CCC(O)CC1)C(=O)NC(C(=O)N[C@@H](CCSC)C(=O)N[C@@H](CCCNC(=N)N)C(=O)N[C@@]1(C)CCC/C=C\CCC[C@@](C)(C(=O)NC(C(=O)N[C@@H](CCC(=O)O)C(=O)N[C@@H](CC(C)C)C(=O)N[C@H](C(=O)N[C@@H](CCC(=O)O)C(N)=O)C(C)C)[C@@H](C)O)NC(=O)[C@H](CCC(N)=O)NC(=O)[C@H](CC(C)C)NC(=O)[C@H](CC(C)C)NC1=O)[C@@H](C)O (some centres undefined) | 120%
15 | COc1cc2cc(Oc3ccc(NC(=O)c4cccc(C(F)(F)F)c4)cc3)c(C)nc2cc1OC | 0.391% (active)
16 | COc1ccc(-c2onc(N)c2-c2cc(OC)c3c(c2)OCO3)cc1 | 12%
17 | COc1cc2cc(Oc3ccc(NC(=O)c4ccccc4)cc3)c(C)nc2cc1OC | 89%

Row | Structure (SMILES) | growth
18 | CS(=O)(=O)c1nccc(-c2c(-c3cccc(OCc4ccc(F)cc4)c3)nc3sccn23)n1 | 77.3%
19 | O=C(N/N=C/c1ccc(Cl)cc1)c1ccccc1Nc1cccc(C(F)(F)F)c1 | -13.2% (active)
20 | CC(C)(C)OC(=O)N1CCc2c(sc3ncnc(N/N=C/c4ccccc4Br)c23)C1 | 84.7%
21 | CC(C)N(CCOc1ccc(-c2nc3sccn3c2-c2ccnc(S(C)(=O)=O)n2)cc1)C(C)C | 60.3%
22 | COc1cccc(C2C(C#N)=C(N)Oc3cc(N)ccc32)c1 (centres undefined) | 1.48% (active)
23 | Cc1ccc(NCCN(C)CC(C)O)c2c(=O)c3ccccc3sc12 (centres undefined) | 68.4%
24 | CCCCN(CCCC)C(=O)[C@H](CC)[C@@H]1CC[C@@H](C)[C@@H]([C@H](C)[C@@H](O)[C@@H](C)C(=O)[C@H](CC)C2O[C@]3(C=C[C@@H](O)[C@]4(CC[C@@](C)([C@H]5CC[C@](O)(CC)[C@H](C)O5)O4)O3)[C@H](C)C[C@@H]2C)O1 (some centres undefined) | -14.6% (active)
25 | CC(C)N(CCOc1cccc(-c2nc3sccn3c2-c2ccnc(S(C)(=O)=O)n2)c1)C(C)C | 53.2%
26 | NC(=O)c1cccc(-n2ccc3cc(NC(=O)Nc4ccc(Cl)c(C(F)(F)F)c4)ccc32)n1 | 56.9%
27 | COc1cccc(-c2nc3sccn3c2-c2cccc(S(C)(=O)=O)c2)c1 | 106%
28 | COc1ccc(Cl)cc1Nc1nc(C(F)(F)F)ccc1C(=O)N/N=C/c1ccc(Cl)cc1 | -35.2% (active)
29 | CCOc1ccccc1/C=N\N=C\c1ccccc1O | 91.2%
30 | CN(C)c1ccc(/C=N/NC(=O)c2ccccc2Nc2cccc(C(F)(F)F)c2)cc1 | 1.42% (active)
31 | COc1cc2cc(Oc3ccc(NC(=O)Nc4cccc(C(F)(F)F)c4)cc3)c(C)nc2cc1OC | 21.7%
32 | O=C(Nc1cc(Cl)cc2c1-c1ccc(Cl)cc1C2O)C(Cl)Cl (centres undefined) | 74.4%
33 | C/C(=N\O)c1ccc(NC(=O)CSc2nnc(-c3ccccc3)n2-c2ccccc2)cc1 | 92.7%
34 | CCN(CC)CCCOc1cccc2c1C(=O)c1cccc(OCCCN(CC)CC)c1C2=O | 46.4%
